Active and inactive are the calls of the source.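 Rule for the calls: active = falling viability signal whose fitted half-maximal concentration is at most twice the highest tested dose; inconclusive = flat fit with a moderate drop, or a poor curve fit; inactive = the rest.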
Assay: HepG2 viability loss by ATP level – cell-based, CellTiter-Glo luminescence, dry powder, cytotoxicity control, dose response (AID 743482)
Settings: 72 h; series mostly up to 26 µM

| Structure (SMILES) | outcome |
| --- | --- |
| C[C@@H]1CCCCO[C@H](CN(C)C(=O)Nc2cccc3ccccc23)[C@H](C)CN([C@@H](C)CO)C(=O)c2cc(NC(=O)C3CCCCC3)ccc2O1 | inactive |
| C[C@H]1CCCCO[C@@H](CN(C)C(=O)Nc2ccc(C(F)(F)F)cc2)[C@@H](C)CN([C@@H](C)CO)C(=O)c2cc(NC(=O)CCC(F)(F)F)ccc2O1 | inactive |
| C[C@H](CO)N1C[C@H](C)[C@H](CN(C)C(=O)Nc2ccc(C(F)(F)F)cc2)OCCCC[C@H](C)Oc2ccc(NC(=O)NC3CCCCC3)cc2C1=O | inactive |
| C[C@H](CO)N1C[C@H](C)[C@H](CN(C)C(=O)Nc2ccccc2)OCCCC[C@H](C)Oc2ccc(NC(=O)NC3CCCCC3)cc2C1=O | inactive |
| C[C@H]1CCCCO[C@H](CN(C)C(=O)Nc2cccc3ccccc23)[C@@H](C)CN([C@@H](C)CO)C(=O)c2cc(NC(=O)C3CCCCC3)ccc2O1 | inactive |
| CC(=O)Nc1ccc2c(c1)C(=O)N([C@H](C)CO)C[C@H](C)[C@H](CN(C)C(=O)Nc1ccc(F)cc1)OCCCC[C@H](C)O2 | inactive |
| C[C@H](CO)N1C[C@H](C)[C@H](CN(C)C(=O)Nc2ccc(F)cc2)OCCCC[C@H](C)Oc2ccc(NC(=O)C3CCCC3)cc2C1=O | inactive |
| C[C@@H]1CN([C@H](C)CO)C(=O)c2cc(NC(=O)C3CCCCC3)ccc2O[C@@H](C)CCCCO[C@@H]1CN(C)C(=O)Nc1cccc2ccccc12 | inactive |
| C[C@@H]1CCCCO[C@@H](CN(C)C(=O)Nc2cccc3ccccc23)[C@@H](C)CN([C@H](C)CO)C(=O)c2cc(NC(=O)C3CCCCC3)ccc2O1 | inactive |
| CC(C)(C)c1ccc(-c2nc(-c3ccncc3)no2)cc1 | inactive |
| C[C@H](CO)N1C[C@H](C)[C@H](CN(C)C(=O)Nc2ccc(F)cc2)OCCCC[C@H](C)Oc2ccc(NC(=O)C3CC3)cc2C1=O | inactive |
| C[C@H](CO)N1C[C@H](C)[C@H](CN(C)C(=O)Nc2ccccc2)OCCCC[C@H](C)Oc2ccc(NC(=O)C3CCCCC3)cc2C1=O | inactive |
| C[C@@H]1CCCCO[C@H](CN(C)C(=O)Nc2cccc3ccccc23)[C@H](C)CN([C@H](C)CO)C(=O)c2cc(NC(=O)C3CCCCC3)ccc2O1 | inactive |
| C[C@H](CO)N1C[C@H](C)[C@H](CN(C)C(=O)Nc2ccccc2F)OCCCC[C@H](C)Oc2ccc(NC(=O)C3CCCCC3)cc2C1=O | inactive |
| C[C@H](CO)N1C[C@H](C)[C@H](CN(C)C(=O)Nc2ccc3c(c2)OCO3)OCCCC[C@H](C)Oc2ccc(NC(=O)C3CCCCC3)cc2C1=O | inactive |
| C[C@H](CO)N1C[C@H](C)[C@H](CN(C)C(=O)Nc2cccc3ccccc23)OCCCC[C@H](C)Oc2ccc(NC(=O)NC3CCCCC3)cc2C1=O | inactive |
| C[C@H](CO)N1C[C@H](C)[C@H](CN(C)C(=O)Nc2cccc3ccccc23)OCCCC[C@H](C)Oc2ccc(NC(=O)C3CCCCC3)cc2C1=O | inactive |
| C[C@@H]1CCCCO[C@@H](CN(C)C(=O)Nc2cccc3ccccc23)[C@H](C)CN([C@H](C)CO)C(=O)c2cc(NC(=O)C3CCCCC3)ccc2O1 | inactive |
| C[C@@H]1CCCCO[C@@H](CN(C)C(=O)Nc2cccc3ccccc23)[C@@H](C)CN([C@@H](C)CO)C(=O)c2cc(NC(=O)C3CCCCC3)ccc2O1 | inactive |
| C[C@@H]1CN([C@@H](C)CO)C(=O)c2cc(NC(=O)C3CCCCC3)ccc2O[C@@H](C)CCCCO[C@@H]1CN(C)C(=O)Nc1cccc2ccccc12 | inactive |
| C[C@H](CO)N1C[C@H](C)[C@H](CN(C)C(=O)Nc2ccc3ccccc3c2)OCCCC[C@H](C)Oc2ccc(NC(=O)C3CCCCC3)cc2C1=O | inactive |
| C[C@H](CO)N1C[C@H](C)[C@H](CN(C)C(=O)Nc2ccc(F)cc2)OCCCC[C@H](C)Oc2ccc(NC(=O)Nc3ccc(F)cc3)cc2C1=O | inactive |
| C[C@@H]1CCCCO[C@H](CN(C)C(=O)Nc2cccc3ccccc23)[C@@H](C)CN([C@H](C)CO)C(=O)c2cc(NC(=O)C3CCCCC3)ccc2O1 | inactive |
| C[C@H](CO)N1C[C@H](C)[C@H](CN(C)C(=O)Nc2cccc3ccccc23)OCCCC[C@H](C)Oc2ccc(NC(=O)CCC(F)(F)F)cc2C1=O | inactive |
| C[C@H](CO)N1C[C@H](C)[C@H](CN(C)C(=O)Nc2ccc3c(c2)OCO3)OCCCC[C@H](C)Oc2ccc(NC(=O)NC3CCCCC3)cc2C1=O | inactive |
| C[C@H](CO)N1C[C@H](C)[C@@H](CN(C)C(=O)Nc2cccc3ccccc23)OCCCC[C@H](C)Oc2ccc(NC(=O)C3CCCCC3)cc2C1=O | inactive |

Reference: PubChem BioAssay AID743482 (Broad Institute, 2014)
